Compound activity (PubChem)
Methyltransferases – Primary Screen for Target Class Profiling of Small Molecule Inhibitors of Methyltransferases | calls only at 40 µM | actives 3.9% (n = 25,000) | purified enzyme, MTase-Glo SAH luminescence; stronger effect = lower value; call rule not given here
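Each enzyme was reacted with SAM and its substrate, with compounds tested once at 40 uM; SAH formed was read by MTase-Glo luminescence.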
* marks the source's active call; other numbers are inactive results; i = inactive; + = active, no number; ! = repeats disagree. This excerpt belongs to a sample that is enriched for hits. % is scaled to controls: 0 for no effect and ±100 for the full control effect.

SMILES	Methyltransferases
CC(CCc1ccccc1)NCC(O)c1ccc(O)c(C(N)=O)c1 (stereo not drawn)	i
CCCn1c(=O)c2cc(Cl)ccc2n2c(=O)n(CC(=O)Nc3ccc4c(c3)OCCO4)nc12	i
Cc1cccc(-c2nnc3n(CCc4ccccc4)c(=O)c4ccccc4n23)c1	+
CCOCCCNC(=O)CCc1nnc2n(Cc3ccc(F)cc3)c(=O)c3ccccc3n12	i
COCCCN1C(=O)c2cc3ccccc3n2CC1(C)C(=O)NC1CCCC1 (stereo not drawn)	i
COc1ccccc1-c1nnc2n(Cc3ccc(C)cc3)c(=O)c3ccccc3n12	i
Cc1nc(CC(=O)N2CCCC3(CCC(=O)N(CCC(C)C)C3)C2)cs1 (stereo not drawn)	i
CC1=CC(=O)[C@@]2(C(C)C)C[C@@H]12	+
CC(C)c1nc(-c2ccc(OC3CCNC3)cc2)no1 (stereo not drawn)	i
CCC(C)NC(=O)CSc1nnc2n(Cc3ccccc3)c(=O)c3ccc(C(=O)NC(C)C)cc3n12 (stereo not drawn)	i
CC[C@@]1(O)C(=O)OCc2c1cc1n(c2=O)Cc2cc3c(CN(C)C)c(O)ccc3nc2-1	+!
C=C1C(=O)O[C@@H]2[C@H]1[C@H](O)C[C@]1(C)[C@@H](O)CC=C(C)[C@@H]21	i
CC1(c2noc(C3CC3)n2)CCN(C(=O)CCc2nc3ccc(Cl)cc3[nH]2)CC1	i
COc1ccc(-c2nc(C3CC(=O)N(c4ccc(C)cc4)C3)no2)cn1 (stereo not drawn)	i
O=C(Cc1ccc(F)cc1)NC1CCN(c2cc(-c3ccccc3)[nH]n2)CC1	i
O=C1NC(=NC2CCCCC2)C2(CCCN([S+](=O)([O-])c3cccc(C(F)(F)F)c3)C2)N1c1cc(F)cc(F)c1 (stereo not drawn)	i
CC(=O)Nc1ccc(NS(=O)(=O)c2ccc3[nH]c(=O)[nH]c3c2)cc1	i
O=C1NC2CCCCN2C12CCN(CCCN1c3ccccc3CCc3ccc(Cl)cc31)CC2 (stereo not drawn)	+
COC(=O)CC(O)C1OC(c2ccccc2)C(O)C1O (stereo not drawn)	i
COc1ccc(CN2Cc3[nH]nc(-c4cnc(OC)nc4)c3CC2=O)cc1	i
CCOc1ccc(CN2C(=O)c3cc(C(=O)OC)nn3CC2(C)C(=O)NC2CCCCC2)cc1 (stereo not drawn)	i
Cc1cnc(C(=O)N2CCCC2c2nc(CCOCC3CCCC3)no2)cn1 (stereo not drawn)	i
COc1ccc(CCc2nc(C3CC(=O)N(c4ccc(Cl)cc4)C3)no2)cc1 (stereo not drawn)	i
CN1C(=O)c2cc(C(=O)NCCN3CCOCC3)nn2CC1(C)C(=O)NCc1ccccc1 (stereo not drawn)	i
Cc1cnc(-c2ccncc2)n1C1CCN(S(=O)(=O)c2ccc3c(c2)OCCO3)CC1	i
SMILES	Methyltransferases
Cc1ccc(N2C(=O)c3nc4ccccc4n3CC2(C)C(=O)NC2CCCC(C)C2C)cc1 (stereo not drawn)	i
CCOC(=O)c1cc2n(n1)CC(C)(C(=O)NC1CCCCC1)N(c1cccc(F)c1)C2=O (stereo not drawn)	i
Cc1cc(-c2nn(-c3ccccc3F)cc2CN(C)C(C)c2ccon2)c(C)s1 (stereo not drawn)	i
CNC(=O)c1ccc2c(C(=Nc3cccc(CN(C)C)c3)c3ccccc3)c(O)[nH]c2c1	+
CC(=O)N1CCCC1c1nnc2n1CCNC2 (stereo not drawn)	i
CC(=O)Nc1cccc(Nc2ncnc(N3CCC(OCc4ccc(OC(F)(F)F)cc4)CC3)n2)c1C	i
CCOc1ccc(CN2C(=O)c3nc4ccccc4n3CC2(C)C(=O)NC2CCCC(C)C2C)cc1 (stereo not drawn)	i
C/C1=C/CCC2=CC(OC2=O)C(C)(C)/C=C/C1=O (stereo not drawn)	i
CN(C)CCCC1(c2ccc(F)cc2)OCc2cc(C#N)ccc21 (stereo not drawn)	+!
CCc1ccc(C(=O)COC(=O)C(Cc2c[nH]c3ccccc23)NC(=O)c2ccc(Br)cc2)cc1 (stereo not drawn)	i
CCOc1ccc(NC(=O)N2CCn3cccc3C2C(C)C)cc1 (stereo not drawn)	i
COCC1CN(S(=O)(=O)Cc2cccc(F)c2)CC12CCNCC2 (stereo not drawn)	i
NC(=O)c1ccc(O[C@@H]2COCC[C@H]2NC(=O)Cc2ccc(O)cc2)cc1	i
C[C@]12CC[C@@H]3c4ccc(O)cc4CC[C@H]3[C@@H]1C[C@@H](O[C@@H]1O[C@H](C(=O)O)[C@@H](O)[C@H](O)[C@H]1O)[C@@H]2O	i
CCc1cccc(N2C(=O)c3cc4ccc(OC)cc4n3CC2(C)C(=O)NC2CCCC2)c1 (stereo not drawn)	i
Fc1ccc(C2Cn3cnc(-c4nc(-c5ccsc5)no4)c3CO2)cc1 (stereo not drawn)	i
O=C(c1ccccn1)N1CCC(N2CCCC2=O)CC1	i
Cc1ccc(O)c(N=Nc2ccccc2)n1	+
c1ccc(CCCN2CC[C@H](c3nc4ccccc4s3)C2)cc1	i
CCCNc1ccc2ncc(-c3ccc4[nH]ncc4c3)n2n1	+
O=C(CCCc1nnc2n3nc(-c4ccccc4)nc3c3ccccc3n12)N1CCC(N2CCCCC2)CC1	+
CCC(C)NC(=O)c1ccc2c(=O)n(C)c3nnc(SCC(=O)NC4CCCC4)n3c2c1 (stereo not drawn)	i
O=C1NCc2ccccc2CC12CCN(Cc1ccc(F)cc1)CC2	i
CCOc1cc2ncc(C#N)c(Nc3ccc(OCc4ccccn4)c(Cl)c3)c2cc1NC(=O)/C=C/CN(C)C	i
CN(C)CCCNC(=O)c1ccc(-c2cc(O)c3ncccc3c2)cc1	+
SMILES	Methyltransferases
Cn1ccc2cc3c(cc21)CCN3C(=O)Nc1cccnc1	+
CCC(=O)N1CCc2sc(C(=O)N3CCN(c4cccc(Cl)c4)CC3)cc2C1	i
C[S+](=O)([O-])N1Cc2ccccc2OC2(CCN(C(=O)c3cccc4[nH]ccc34)CC2)C1	i
C=C1C(=O)O[C@@H]2C=C(COC(C)=O)CC/C=C(\CO)CC[C@@H]12	+
COc1ccc(CCN2C(=O)c3cc4occc4n3CC2(C)C(=O)NC2CCCCCC2)c(OC)c1 (stereo not drawn)	i
CN(CCCN1C(=O)c2cc3occc3n2CC1(C)C(=O)NC1CCCCCC1)C1CCCCC1 (stereo not drawn)	i
O=C(NC1CCCC1)c1ccc(OC2CCN(CCCC(F)(F)F)CC2)c(Cl)c1	i
CCCN1C(=O)c2cc(C(=O)N3CCN(C)CC3)nn2CC1(C)C(=O)NC1CCCC1 (stereo not drawn)	i
C=C(C)C(=O)O[C@H]1C[C@@](C)(O)C(=O)CC(O)/C(C)=C\[C@H]2OC(=O)C(=C)[C@H]12 (stereo partly drawn)	i
CCCn1cc(C(=O)N2C[C@@H](N(C)C)[C@H](c3ccc(C)cc3)C2)c(C)n1	i
